Consider 34 compounds from PubChem BioAssay (Tox21).

Results filed as inconclusive are left out. A number with no mark means an inactive call. Calls of active or inactive are those of the source. Calls follow the shape of the dose curve; as a rule, active = well fitted cell-killing curve with a large enough effect in the repeat runs; inconclusive = weak or mixed curves, or effect the other way; inactive = no such curve, though single readings can be large or run the other way.
% is scaled to controls: 0 for no effect and ±100 for the full control effect; potency is read from the fitted curve at half-maximal effect.

The assay can be described thus: qHTS assay to identify small molecule antagonists of the retinoid-related orphan receptor gamma (ROR-gamma) signaling pathway - cell viability counter screen (AID 1159520). Also: nearly all actives have a fitted effect of over 50% in size. Particulars: Tet-on RORgamma CHO cells viability, ATP luminescence, 16 h; series mostly up to 92.4 µM; activity, negative = cytotoxicity: at the top concentration. The essentials:
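Tet-on ROR gamma CHO cells (1,000/well) were plated 4 hr, given compounds in DMSO for 2 hr at 37 C, then induced with 1 uM final doxycycline for 16 hr. Viability was read as ATP by CellTiter-Glo luminescence after 30 min.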
Consider `O=C(NCc1ncc(C(F)(F)F)cc1Cl)c1c(Cl)cccc1Cl`, for which the “activity, negative = cytotoxicity” value was -19.3%.

Turning to `CC(C)=CCC[C@H](C)CC=O`, the “activity, negative = cytotoxicity” value is 1.77%.

For the compound `Nc1ccc(Oc2cccc(Oc3ccc(N)cc3)c2)cc1`, the “activity, negative = cytotoxicity” value was -8.17%.

Regarding `CCOC(=O)C1=NN(c2ccc(Cl)cc2Cl)C(C)(C(=O)OCC)C1` (centres undefined), the “activity, negative = cytotoxicity” value was -11.3%.

As for `Cc1ccc2sc3cccc(C)c3c2c1`, the “activity, negative = cytotoxicity” value was -11.3%.

`CCc1cccc(C)c1N(C(=O)CS(=O)(=O)O)C(C)COC` (centres undefined): the “activity, negative = cytotoxicity” value was 5.44%.

As to `CC(=O)Nc1ccc(N=Nc2cc(C)ccc2O)cc1`, the “activity, negative = cytotoxicity” value was 0.585%.

On to `CCOc1nc(F)cc2nc(S(=O)(=O)Nc3c(Cl)cccc3C(=O)OC)nn12`, for which the “activity, negative = cytotoxicity” value was -0.115%.

With `CCCCNc1ccc(NCCCC)c2c1C(=O)c1ccccc1C2=O`, the activity, negative = cytotoxicity is -0.683% [at 19 µM].

For the compound `Cc1ccc(C=O)cc1`, the “activity, negative = cytotoxicity” value was 11.4% [at 42.5 µM].

For `Cc1cccc2c1ccc1ccccc12`, the “activity, negative = cytotoxicity” value is -2.43%.

As for `O=C(O)CN(CCCN(CC(=O)O)CC(=O)O)CC(=O)O`, the activity, negative = cytotoxicity was 3.4% [at 19 µM].

With `CCCCCCCCSCc1cc(C)c(O)c(CSCCCCCCCC)c1`, the “activity, negative = cytotoxicity” value was 3.47%.

Turning to `C/C=C/C(=O)C1=C(C)C=CCC1(C)C`, the “activity, negative = cytotoxicity” value was 8.3%.

Regarding `C=CC(C)(C)O`, the “activity, negative = cytotoxicity” value is 9.66%.

For `CCn1c2ccccc2c2ccccc21`, the “activity, negative = cytotoxicity” value was -15.7%.

Consider `ClC(c1ccccc1)(c1ccccc1)c1ccccc1`, for which the “activity, negative = cytotoxicity” value is -2.78%.

Regarding `CC(C)(c1ccc(Oc2ccc(N)cc2)cc1)c1ccc(Oc2ccc(N)cc2)cc1`, the Potency is 61.1 µM (active).

In the case of `C=Cc1ccc(O)c(OC)c1`, the “activity, negative = cytotoxicity” value is 3.62%.

Turning to `C/C(=C\c1ccc(C(=O)O)cc1)c1ccc2c(c1)C(C)(C)CCC2(C)C`, the “activity, negative = cytotoxicity” value was 0.986% [at 42.5 µM].

Turning to `CCCCCCCCc1ccc(Nc2ccc(CCCCCCCC)cc2)cc1`, the “activity, negative = cytotoxicity” value is -3.37% [at 42.5 µM].

As to `COc1cc(C(C)C)ccc1C`, the activity, negative = cytotoxicity was -0.985% [at 19 µM].

For the compound `CC1=CC[C@@H](C(C)(C)O)CC1`, the “activity, negative = cytotoxicity” value is 4.29%.

`C=CC(=O)OCC(Br)CBr` (centres undefined): the “activity, negative = cytotoxicity” value was -0.342%.

As to `CCCCCCCCCCCC(=O)Cl`, the “activity, negative = cytotoxicity” value is -14%.

In the case of `O=C(Cl)c1ccc(Cl)cc1Cl`, the Potency is 61.1 µM (active).

As for `NC(=O)C1CO1` (centres undefined), the “activity, negative = cytotoxicity” value was 2.02%.

As for `N#CCCOCCC#N`, the “activity, negative = cytotoxicity” value is 2.17%.

On to `Cn1ccnc1`, for which the “activity, negative = cytotoxicity” value is -1.58%.

On to `CCOC=C(C(=O)OCC)C(=O)OCC`, for which the “activity, negative = cytotoxicity” value is -3.82%.

Take `CCCCCCCCCCCCS(=O)(=O)Cl`: the activity, negative = cytotoxicity is -7.74% [at 19 µM].

Regarding `CSc1ccc(O)cc1C`, the “activity, negative = cytotoxicity” value is -27.2%.

For the compound `CCc1cccc(CC)c1`, the “activity, negative = cytotoxicity” value was 3.63%.

On to `Clc1cccc(Cl)n1`, for which the “activity, negative = cytotoxicity” value is 3.7%.
